Compound activity: PubChem, several laboratories
Rows were chosen to be rich in hits. Some 2.2% of all compounds tested hit in one or more screens of this group.
BaF3 parental: parental Ba/F3 cell viability inhibition, counter-screen for JAK2V617F inhibitor project, murine pro-B, CellTiter-Glo luminescence | inhibition, % at 5.6 µM | CellTiter-Glo ATP luminescence | actives 1.1% (n = 220,000);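 active = inhibition above a per-campaign cutoff, the mean inhibition of all tested compounds plus 3 SD, cut at about 27% in these data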
APP transl inh: inhibitors of APP translation via 5'UTR reporter, primary screen, APP 5'UTR luciferase, SH-SY5Y cells; actives 0.82% (n = 190,000); SH-SY5Y APP 5'UTR-luciferase reporter, luminescence; AID 1285, 2008; inhibition, % at 2 µM;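 active = inhibition above a set limit, derived from the sample mean plus 3 SD, cut at about 45% in these data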
aSyn UTR inh: MLPCN primary screen, SNCA 5' untranslated region; alpha-synuclein 5'UTR reporter, inhibitor activity; actives 0.82% (n = 300,000); inhibition, % (tested at 7.5 µM); in the data active = inhibition above about 60%;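 note: H4 neuroglioblastoma cells stably carrying SNCA 5'UTR luciferase fusion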
Ba/F3 V617F tox: reduced viability of JAK2V617F-dependent Ba/F3 cells, primary screen, JAK2V617F inhibitor project, cell-based, Ba/F3 EpoR-JAK2V617F, luminescence. actives 1.1% (n = 220,000). inhibition, % at 5.6 µM. AID 1446, 2008. ATP luminescence;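 active = inhibition above the campaign mean plus 3 SD over all tested compounds, cut at about 24% in these data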;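 note: cytokine-independent growth of Ba/F3 cells driven by EpoR plus mutant JAK2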
IEC-6 tox: cytotoxicity in IEC-6 intestinal epithelial cells, primary screen, cytotoxicity control for KLF5 inhibitor project, cell-based, luminescence | IEC-6 cytotoxicity, luminescence viability | inhibition, % at 5 µM | actives 0.78% (n = 290,000) | AID 1825, 2009; in the data active = inhibition above about 22%
KLF5 inh: KLF5 expression inhibitors, primary screen, DLD-1 cells, luminescence; AID 1700, 2009; DLD-1 KLF5 promoter-luciferase reporter; actives 0.23% (n = 290,000); inhibition, % at 5 µM;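 active = inhibition above a per-plate limit of that plate's mean compound inhibition plus 3 SD, cut at about 60% in these data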;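 note: higher means less KLF5 promoter-driven luciferase light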
Numbers stand for hits; . = inactive; / = no result shown.

SMILES	BaF3 parental	APP transl inh	aSyn UTR inh	Ba/F3 V617F tox	IEC-6 tox	KLF5 inh
CCC(C(=O)NCc1ccco1)n1nc(C)c2c(C)n(-c3ccccc3)nc2c1=O (centres undefined)	/	/	.	/	.	.
CCCC[n+]1ccn(-c2nc3ccccc3nc2[N-]S(=O)(=O)c2cccs2)c1	86	/	.	98	.	.
COc1ccc(N(C)C(=O)C2CCN(S(=O)(=O)c3cccc4nonc34)CC2)cc1	/	/	.	/	.	.
CCOc1ccc(OCCSc2nc3ccccc3[nH]2)cc1	.	.	.	.	.	.
CCCCCCCNC1=CC(=O)CC(c2ccco2)C1 (centres undefined)	38	.	.	29	.	.
O=C(O)c1cccc(NC(=O)C23CC4CC(C2)CC(n2cnc(Cl)n2)(C4)C3)c1	.	.	.	.	.	.
CN(C)c1ccc(/C=N/NC(=O)COc2ccccc2)cc1	.	.	.	.	.	.
CCn1c(SCC(=O)Nc2ccc(N3CCOCC3)cc2)nnc1-c1ccncc1	/	/	.	/	.	.
COc1ccc2cc3c(N)nn(C(=O)c4ccccc4Cl)c3nc2c1	.	/	65	.	.	.
CCOc1ccccc1NS(=O)(=O)c1cn(C)c(=O)n(C)c1=O	.	/	.	.	.	.
N#CC1=C(SCC(=O)c2ccc(Br)cc2)NC2=C(C(=O)CCC2)C1c1ccco1 (centres undefined)	.	67	/	.	.	.
CCCC(=O)OCCNc1cc(Sc2nccn2C)c2nonc2c1[N+](=O)[O-]	.	75	.	.	.	.
O=C(NNc1ccnc2cc(Cl)ccc12)C1CCCCC1	36	.	.	25	.	.
Cc1nn(-c2ccccc2)c(Cl)c1C(=O)NCC(C)C	.	77	.	.	.	.
O=C(CNS(=O)(=O)c1cccc(Br)c1)NCC1CCCCC1	/	/	.	/	.	.
COc1ccc(OC)c(-c2csc(NC(=O)c3ccc(OCC4CCCO4)cc3)n2)c1 (centres undefined)	30	.	.	.	.	.
Cc1ccc(C(=O)OC(C)C(=O)c2cc(C)c(C)cc2C)o1 (centres undefined)	/	/	.	/	.	.
O=C1CCc2cc(S(=O)(=O)NCCc3ccccc3)cc3c2N1CC3	/	/	.	/	/	/
Cc1nc2ccc(CN(C)c3ccc(C(=O)N[C@@H](CCC(=O)O)C(=O)O)s3)cc2c(=O)[nH]1	/	/	103	/	/	/
CCCCOC(=O)C[N+](C)(C)CCOC1CC2CCC1(C)C2(C)C (centres undefined)	58	.	.	54	.	.
COc1ccc(-c2cc(=O)oc3cc(OCC(=O)Nc4ccc(CCO)cc4)ccc23)cc1	/	/	.	/	.	.
Cc1ccc2ccc3cccnc3c2n1	/	/	.	/	71.6	.
CCCc1n[nH]c2c1/C(=N/O)CC(c1ccccc1)C2 (centres undefined)	.	.	69	.	.	.
Cc1ccc(/C=C2/NC(=O)N(c3ccccc3)C2=O)o1	.	.	.	.	.	.
Cn1ncc(Br)c1C(=O)Nc1c(F)c(F)cc(F)c1F	.	.	.	.	.	.
SMILES	BaF3 parental	APP transl inh	aSyn UTR inh	Ba/F3 V617F tox	IEC-6 tox	KLF5 inh
Cc1nc(=O)c(-c2ccccc2)c(C)n1Cc1ccccc1	.	48	.	.	.	.
CCOC(=O)c1[nH]c(C)c(C(=O)OCC(=O)N2CCc3ccccc32)c1C	.	46	.	.	.	.
COc1ccc(-c2nc(NC(=O)c3n[nH]c(=O)c4ccccc34)sc2C)cc1	.	.	.	.	22	.
Cc1ccc(NC(=S)N2CCC(NC(=O)c3ccc(F)cc3)CC2)cc1C	/	/	.	/	.	.
COC(=O)c1sc(S(=O)(=O)N2CCCCC2C(=O)O)c(C(=O)OC)c1C (centres undefined)	.	59.2	.	.	.	.
O=[N+]([O-])c1ccc2c(c1N1CCCCC1)=NC1(CCCCC1)[N+]=2[O-]	.	/	.	.	.	.
CC1CC(C)CN(C(=O)CCn2c(=O)oc3ccccc32)C1 (centres undefined)	/	/	.	/	.	.
O=c1c2ccc(Cl)cc2nc(-c2cccc(C(F)(F)F)c2)n1O	56	.	78	60	.	.
Nc1[nH]n2c(=O)cc(-c3ccccc3)nc2c1N=Nc1ccccc1	.	.	68	.	.	.
CCC1S/C(=C(\C#N)C(=O)NCc2ccco2)N(c2ccc(F)cc2)C1=O (centres undefined)	33	.	.	.	.	.
